Assays:
Test in all cases: log2 ratio of Biotin-Ahx-Ub-VS probe labelling (fragment/DMSO); higher = less target engagement (more negative = stronger competition), active = hit call of the paper (q ≤ 0.05, log2 ratio ≤ -1)
Details in all cases: compound concentration: 200 uM; treatment time: 3 h
USP34 = USP34 (UniProt Q70CQ2)
Outline: (§1)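 Average log2 ratios of fragment over vehicle were obtained by unpaired t-test from global-median-normalised Spectronaut label-free quantities. Proteins with ≥2 unique peptides were included. HEK293T lysate (495 µg per sample) was treated in triplicate with fragment at 200 µM or vehicle for 3 h, then with Biotin-Ahx-Ub-VS at 0.5 µM final for 1 h, and labelled DUBs were NeutrAvidin-enriched and run by diaPASEF LC-MS/MS.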

USP36 = biological target: T1, USP36 (UniProt Q9P275)
T1 sequence (whole entry): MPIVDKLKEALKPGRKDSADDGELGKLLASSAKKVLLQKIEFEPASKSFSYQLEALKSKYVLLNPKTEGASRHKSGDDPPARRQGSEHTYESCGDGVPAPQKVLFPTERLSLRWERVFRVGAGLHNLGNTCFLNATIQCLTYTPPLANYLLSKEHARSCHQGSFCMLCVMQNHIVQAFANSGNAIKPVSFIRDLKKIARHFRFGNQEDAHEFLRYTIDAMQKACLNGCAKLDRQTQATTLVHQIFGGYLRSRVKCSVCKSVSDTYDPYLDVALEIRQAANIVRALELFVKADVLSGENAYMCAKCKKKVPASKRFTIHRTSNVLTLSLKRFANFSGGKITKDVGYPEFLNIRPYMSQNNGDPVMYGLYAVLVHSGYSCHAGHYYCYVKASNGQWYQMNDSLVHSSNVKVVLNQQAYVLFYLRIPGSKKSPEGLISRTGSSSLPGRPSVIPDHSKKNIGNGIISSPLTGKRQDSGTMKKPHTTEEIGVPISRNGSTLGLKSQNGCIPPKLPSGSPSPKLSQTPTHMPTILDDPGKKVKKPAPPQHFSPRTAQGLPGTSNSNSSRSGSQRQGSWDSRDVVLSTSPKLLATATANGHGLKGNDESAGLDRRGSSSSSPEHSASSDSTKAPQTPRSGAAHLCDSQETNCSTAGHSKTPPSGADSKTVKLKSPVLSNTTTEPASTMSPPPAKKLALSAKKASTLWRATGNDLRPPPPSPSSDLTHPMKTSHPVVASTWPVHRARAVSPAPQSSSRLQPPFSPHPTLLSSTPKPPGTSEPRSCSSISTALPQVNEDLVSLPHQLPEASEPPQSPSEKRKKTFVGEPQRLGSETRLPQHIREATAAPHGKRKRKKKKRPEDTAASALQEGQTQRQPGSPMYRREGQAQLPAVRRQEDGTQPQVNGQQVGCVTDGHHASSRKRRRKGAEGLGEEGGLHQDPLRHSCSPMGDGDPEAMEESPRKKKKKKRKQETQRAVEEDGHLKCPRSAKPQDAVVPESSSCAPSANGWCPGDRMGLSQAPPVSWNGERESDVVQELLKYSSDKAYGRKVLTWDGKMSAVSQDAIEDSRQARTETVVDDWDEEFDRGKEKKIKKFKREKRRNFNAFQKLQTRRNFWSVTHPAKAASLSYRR
Outline: as §1

USP38 = biological target: T2, USP38 (UniProt Q8NB14)
T2 sequence (whole entry): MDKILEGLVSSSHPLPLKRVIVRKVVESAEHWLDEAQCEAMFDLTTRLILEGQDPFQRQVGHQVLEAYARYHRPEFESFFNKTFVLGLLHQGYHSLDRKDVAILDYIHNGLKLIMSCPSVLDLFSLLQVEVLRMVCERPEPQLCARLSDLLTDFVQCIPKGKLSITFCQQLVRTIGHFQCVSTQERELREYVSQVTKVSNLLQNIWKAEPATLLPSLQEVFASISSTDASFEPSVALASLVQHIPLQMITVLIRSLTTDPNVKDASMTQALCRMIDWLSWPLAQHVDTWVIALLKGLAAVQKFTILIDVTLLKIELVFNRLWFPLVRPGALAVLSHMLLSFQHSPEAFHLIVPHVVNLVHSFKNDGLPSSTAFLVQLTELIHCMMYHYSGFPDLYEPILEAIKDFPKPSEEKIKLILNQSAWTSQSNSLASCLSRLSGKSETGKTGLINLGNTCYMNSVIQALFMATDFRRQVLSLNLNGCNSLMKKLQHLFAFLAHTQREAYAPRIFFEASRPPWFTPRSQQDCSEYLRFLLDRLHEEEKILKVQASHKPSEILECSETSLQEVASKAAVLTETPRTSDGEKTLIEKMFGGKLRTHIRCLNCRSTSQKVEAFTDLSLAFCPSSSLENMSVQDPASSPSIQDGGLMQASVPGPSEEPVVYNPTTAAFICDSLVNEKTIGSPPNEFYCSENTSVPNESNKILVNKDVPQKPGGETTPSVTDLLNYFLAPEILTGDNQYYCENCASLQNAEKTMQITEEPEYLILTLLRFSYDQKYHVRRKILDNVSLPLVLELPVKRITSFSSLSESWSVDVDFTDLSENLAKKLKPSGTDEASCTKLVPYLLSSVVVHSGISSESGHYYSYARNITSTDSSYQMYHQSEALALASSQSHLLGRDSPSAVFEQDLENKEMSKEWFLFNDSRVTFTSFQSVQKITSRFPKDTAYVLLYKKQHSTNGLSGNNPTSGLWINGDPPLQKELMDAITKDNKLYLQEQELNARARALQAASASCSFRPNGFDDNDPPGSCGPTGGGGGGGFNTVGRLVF
Outline: as §1

USP39 = biological target: T3, USP39 (UniProt Q53GS9)
T3 sequence (whole entry): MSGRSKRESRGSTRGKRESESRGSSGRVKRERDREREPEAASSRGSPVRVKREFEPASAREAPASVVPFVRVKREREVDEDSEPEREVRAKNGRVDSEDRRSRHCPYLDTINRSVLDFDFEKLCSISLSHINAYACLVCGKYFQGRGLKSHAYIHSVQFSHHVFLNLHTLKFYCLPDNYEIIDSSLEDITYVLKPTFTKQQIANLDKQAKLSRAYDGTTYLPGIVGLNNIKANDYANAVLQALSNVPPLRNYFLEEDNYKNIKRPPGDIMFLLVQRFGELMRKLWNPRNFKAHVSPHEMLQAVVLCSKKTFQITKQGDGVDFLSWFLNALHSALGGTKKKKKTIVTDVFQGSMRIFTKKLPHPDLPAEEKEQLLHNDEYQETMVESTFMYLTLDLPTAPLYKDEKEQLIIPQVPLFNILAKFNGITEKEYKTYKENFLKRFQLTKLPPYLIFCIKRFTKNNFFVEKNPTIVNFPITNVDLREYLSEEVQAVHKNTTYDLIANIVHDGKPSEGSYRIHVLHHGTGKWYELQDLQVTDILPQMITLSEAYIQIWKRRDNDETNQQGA
Outline: as §1

USP4 = biological target: T4, USP4 (UniProt Q13107)
T4 sequence (whole entry): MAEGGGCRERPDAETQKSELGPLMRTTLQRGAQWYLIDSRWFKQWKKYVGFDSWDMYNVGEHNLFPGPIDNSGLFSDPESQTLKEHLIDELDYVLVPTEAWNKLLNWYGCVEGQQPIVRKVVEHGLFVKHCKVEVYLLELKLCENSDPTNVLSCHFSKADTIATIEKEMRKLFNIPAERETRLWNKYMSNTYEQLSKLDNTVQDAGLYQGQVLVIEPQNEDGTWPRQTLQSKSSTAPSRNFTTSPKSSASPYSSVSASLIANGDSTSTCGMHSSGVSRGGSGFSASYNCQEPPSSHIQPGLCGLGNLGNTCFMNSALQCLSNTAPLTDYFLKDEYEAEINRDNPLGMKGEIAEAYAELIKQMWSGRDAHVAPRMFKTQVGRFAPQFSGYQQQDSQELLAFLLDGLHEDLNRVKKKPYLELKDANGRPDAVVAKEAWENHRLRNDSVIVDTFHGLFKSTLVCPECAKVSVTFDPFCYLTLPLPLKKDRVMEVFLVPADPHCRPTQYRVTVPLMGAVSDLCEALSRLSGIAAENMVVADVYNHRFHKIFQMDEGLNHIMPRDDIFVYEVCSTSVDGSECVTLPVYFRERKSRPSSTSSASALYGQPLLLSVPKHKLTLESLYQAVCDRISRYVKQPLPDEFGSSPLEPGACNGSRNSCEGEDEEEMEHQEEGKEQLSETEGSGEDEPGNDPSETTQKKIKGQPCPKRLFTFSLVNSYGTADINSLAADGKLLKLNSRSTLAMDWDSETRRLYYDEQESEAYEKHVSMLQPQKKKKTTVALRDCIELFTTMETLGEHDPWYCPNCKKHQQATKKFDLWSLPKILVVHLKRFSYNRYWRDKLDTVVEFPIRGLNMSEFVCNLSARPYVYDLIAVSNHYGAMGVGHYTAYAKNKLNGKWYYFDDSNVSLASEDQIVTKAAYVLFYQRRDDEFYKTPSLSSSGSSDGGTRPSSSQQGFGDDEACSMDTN
Outline: as §1

Measured: log2 ratio of Biotin-Ahx-Ub-VS probe labelling

Chain of USP34 (Q70CQ2 whole entry, the tested form may be a part): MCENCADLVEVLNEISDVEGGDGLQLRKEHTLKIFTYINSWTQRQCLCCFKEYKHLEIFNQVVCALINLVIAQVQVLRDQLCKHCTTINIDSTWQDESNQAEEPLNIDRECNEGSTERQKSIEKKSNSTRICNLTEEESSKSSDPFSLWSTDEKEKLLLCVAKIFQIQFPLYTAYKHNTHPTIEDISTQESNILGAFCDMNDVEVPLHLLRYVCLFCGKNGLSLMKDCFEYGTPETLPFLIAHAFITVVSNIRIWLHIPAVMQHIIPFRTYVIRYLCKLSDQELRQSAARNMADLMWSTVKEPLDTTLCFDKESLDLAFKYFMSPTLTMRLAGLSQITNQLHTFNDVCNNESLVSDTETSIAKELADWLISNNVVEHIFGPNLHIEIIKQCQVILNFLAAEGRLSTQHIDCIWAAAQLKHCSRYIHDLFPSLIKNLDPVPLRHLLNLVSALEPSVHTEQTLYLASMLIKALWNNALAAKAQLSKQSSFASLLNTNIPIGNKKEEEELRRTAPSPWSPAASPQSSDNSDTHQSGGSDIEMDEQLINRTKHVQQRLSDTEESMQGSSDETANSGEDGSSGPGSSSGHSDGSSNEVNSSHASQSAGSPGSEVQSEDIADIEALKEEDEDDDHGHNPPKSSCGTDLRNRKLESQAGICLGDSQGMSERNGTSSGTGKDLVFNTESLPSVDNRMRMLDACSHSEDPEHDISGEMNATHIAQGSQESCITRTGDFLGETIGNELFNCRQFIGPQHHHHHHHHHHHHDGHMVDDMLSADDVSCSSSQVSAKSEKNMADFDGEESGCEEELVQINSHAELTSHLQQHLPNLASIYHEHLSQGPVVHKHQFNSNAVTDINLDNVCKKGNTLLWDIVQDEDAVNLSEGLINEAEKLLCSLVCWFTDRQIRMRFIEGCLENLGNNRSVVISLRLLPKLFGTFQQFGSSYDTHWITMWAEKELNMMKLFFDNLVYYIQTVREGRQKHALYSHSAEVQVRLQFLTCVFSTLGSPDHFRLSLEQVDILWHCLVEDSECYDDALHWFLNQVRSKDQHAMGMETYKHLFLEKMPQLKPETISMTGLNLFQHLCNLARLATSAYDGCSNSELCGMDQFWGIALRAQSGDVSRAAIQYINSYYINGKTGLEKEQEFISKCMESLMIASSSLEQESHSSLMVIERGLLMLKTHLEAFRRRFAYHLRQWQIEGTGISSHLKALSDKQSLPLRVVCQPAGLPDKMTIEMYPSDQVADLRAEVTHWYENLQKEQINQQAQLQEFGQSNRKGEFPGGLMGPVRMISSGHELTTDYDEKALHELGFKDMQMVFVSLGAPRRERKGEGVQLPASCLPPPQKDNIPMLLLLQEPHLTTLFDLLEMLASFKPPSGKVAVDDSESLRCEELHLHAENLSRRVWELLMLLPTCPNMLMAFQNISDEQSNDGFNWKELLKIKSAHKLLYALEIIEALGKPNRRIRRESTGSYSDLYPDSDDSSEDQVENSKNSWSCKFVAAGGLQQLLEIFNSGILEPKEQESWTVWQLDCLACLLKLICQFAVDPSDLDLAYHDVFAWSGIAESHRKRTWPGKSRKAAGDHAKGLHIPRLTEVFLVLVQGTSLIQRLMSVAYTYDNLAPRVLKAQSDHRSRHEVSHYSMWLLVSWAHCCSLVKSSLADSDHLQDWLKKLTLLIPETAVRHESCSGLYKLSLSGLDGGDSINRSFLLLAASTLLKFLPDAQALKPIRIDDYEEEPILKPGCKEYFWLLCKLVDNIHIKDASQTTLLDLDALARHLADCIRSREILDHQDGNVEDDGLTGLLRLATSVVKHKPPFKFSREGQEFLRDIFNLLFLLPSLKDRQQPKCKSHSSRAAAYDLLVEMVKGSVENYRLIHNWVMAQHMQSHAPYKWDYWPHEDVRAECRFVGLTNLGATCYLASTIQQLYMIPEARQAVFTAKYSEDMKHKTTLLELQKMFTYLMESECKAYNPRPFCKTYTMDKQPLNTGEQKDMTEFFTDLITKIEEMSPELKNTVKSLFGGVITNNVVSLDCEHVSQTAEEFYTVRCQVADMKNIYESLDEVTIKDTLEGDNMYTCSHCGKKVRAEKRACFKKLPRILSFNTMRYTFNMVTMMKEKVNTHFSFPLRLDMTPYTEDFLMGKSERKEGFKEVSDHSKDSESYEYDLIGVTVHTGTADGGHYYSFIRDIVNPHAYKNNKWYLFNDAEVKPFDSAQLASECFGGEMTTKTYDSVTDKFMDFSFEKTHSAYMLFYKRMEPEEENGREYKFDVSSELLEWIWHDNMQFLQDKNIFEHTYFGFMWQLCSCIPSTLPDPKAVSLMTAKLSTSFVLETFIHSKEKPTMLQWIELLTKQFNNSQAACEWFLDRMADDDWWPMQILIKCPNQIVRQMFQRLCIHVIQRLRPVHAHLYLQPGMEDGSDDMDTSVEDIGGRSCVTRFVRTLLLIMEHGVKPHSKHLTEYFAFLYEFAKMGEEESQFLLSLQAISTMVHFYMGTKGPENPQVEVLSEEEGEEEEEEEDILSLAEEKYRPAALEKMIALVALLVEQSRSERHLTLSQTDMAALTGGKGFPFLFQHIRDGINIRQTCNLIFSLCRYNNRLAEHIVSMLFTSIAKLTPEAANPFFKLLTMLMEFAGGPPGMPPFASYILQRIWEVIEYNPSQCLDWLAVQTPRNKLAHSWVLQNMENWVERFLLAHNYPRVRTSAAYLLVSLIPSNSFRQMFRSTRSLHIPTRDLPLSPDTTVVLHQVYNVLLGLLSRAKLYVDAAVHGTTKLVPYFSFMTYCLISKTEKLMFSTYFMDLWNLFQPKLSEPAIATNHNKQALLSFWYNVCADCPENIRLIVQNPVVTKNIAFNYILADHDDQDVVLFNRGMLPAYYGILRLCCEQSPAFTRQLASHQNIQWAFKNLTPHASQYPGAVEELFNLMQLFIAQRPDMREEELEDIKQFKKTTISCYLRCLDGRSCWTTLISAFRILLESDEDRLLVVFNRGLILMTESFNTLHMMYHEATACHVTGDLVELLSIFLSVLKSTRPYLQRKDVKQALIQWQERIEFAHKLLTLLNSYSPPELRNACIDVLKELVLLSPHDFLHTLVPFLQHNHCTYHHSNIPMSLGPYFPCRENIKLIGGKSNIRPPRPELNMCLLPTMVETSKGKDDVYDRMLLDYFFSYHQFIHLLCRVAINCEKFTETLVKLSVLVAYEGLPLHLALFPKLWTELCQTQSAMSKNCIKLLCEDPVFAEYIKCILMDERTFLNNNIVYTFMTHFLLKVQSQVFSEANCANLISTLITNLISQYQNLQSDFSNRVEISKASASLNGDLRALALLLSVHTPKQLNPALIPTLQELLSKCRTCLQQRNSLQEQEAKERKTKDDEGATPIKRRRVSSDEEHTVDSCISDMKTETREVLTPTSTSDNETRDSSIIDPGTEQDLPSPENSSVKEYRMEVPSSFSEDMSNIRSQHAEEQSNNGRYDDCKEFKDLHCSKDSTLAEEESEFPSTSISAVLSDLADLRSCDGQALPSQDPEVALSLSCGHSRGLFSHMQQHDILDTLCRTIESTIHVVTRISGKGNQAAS

CN(C)S(=O)(=O)c1ccccc1CNC(=O)CCl
inactive: USP34 0.137 | USP36 -0.00554 | USP38 0.218 | USP39 0.237 | USP4 -0.0523
